Measured values reported in PubChem BioAssay AID488890 (Southern Research Specialized Biocontainment Screening …, 2010).
Hit rate of the full screen: of about 320,000 compounds, about 1,300 (0.41%) were called active. Roughly 3% stayed inconclusive and do not appear here. No rule for the calls is given here. Only a sample is shown. Results with a measured potency or affinity are listed apart.

experiment: growth inhibition of non-replicating M. tuberculosis (AID 488890); conditions: Mycobacterium tuberculosis non-replicating, at 25 µM, stronger effect = higher value;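 also: plate controls were DMSO cells for no effect and high antibiotic wells for full effect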

**Q.** With Cc1nc(CNS(=O)(=O)c2ccccc2F)cs1 as the compound, how does the inhibition read?
**A.** -17.8%

**Q.** With CCN(CCCNC(=O)C1c2ccccc2C(=O)N(CCOC)C1c1ccc(F)cc1)Cc1ccccc1 (stereo not given) as the compound, how does the inhibition read?
**A.** 1.48%

**Q.** Which inhibition does the source give for CCC12CN3CC(CC)(CN(C1)C3c1ccc([N+](=O)[O-])o1)C2=O (stereo not given) here?
**A.** 38.4%

**Q.** For CC12CN3CC(C)(CN(C1)C3c1ccc([N+](=O)[O-])o1)C2=O (stereo not given), which inhibition is on record?
**A.** 18.6%

**Q.** For C/C(=N\NC(=O)c1ccc2c(c1)OCO2)c1ccc(C(=O)O)s1, which inhibition is on record?
**A.** -9.87%

**Q.** With COc1ccc(NC(=O)CN(C)C(=O)c2ccc(-c3ccccc3Cl)o2)cc1 as the compound, how does the inhibition read?
**A.** 12.7%

**Q.** Which inhibition does the source give for CSc1nc(-c2ccco2)nn1C(=O)c1ccc(C)cc1 here?
**A.** 8.76%

**Q.** Which inhibition does the source give for CC(C)(C)OC(=O)NCCc1nnc(SCc2ccc(Cl)cc2)o1 here?
**A.** 64.8%

**Q.** For CC(C)(C)OC(=O)NCCc1nnc(SCc2ccc(Cl)cc2Cl)o1, which inhibition is on record?
**A.** 41.4%

**Q.** For CCOC(=O)c1nnc(-c2cccs2)nc1Oc1ccc(Cl)cc1, which inhibition is on record?
**A.** -0.21%

**Q.** For COc1ccc(OC(=O)c2cn(C)nc2C(F)(F)F)cc1, which inhibition is on record?
**A.** 12.6%

**Q.** For CCN(C/C=C/c1ccccc1OC)Cc1ccccc1, which inhibition is on record?
**A.** 27.1%

**Q.** For CCCCN(CCCC)Cc1ccc(N)cc1, which inhibition is on record?
**A.** 19.4%

**Q.** For CCOC(=O)C1CCCN(S(=O)(=O)c2c(C)noc2C)C1 (stereo not given), which inhibition is on record?
**A.** -14.5%

**Q.** With CC(C)CN(C(=O)COC(=O)c1cccn1C)c1c(N)n(Cc2ccccc2)c(=O)[nH]c1=O as the compound, how does the inhibition read?
**A.** 16.9%

**Q.** For CCOC(=O)Oc1ccc(/C=C2\N=C(C)OC2=O)cc1, which inhibition is on record?
**A.** -12.5%

**Q.** Which inhibition does the source give for CC(=O)Oc1ccc(/C=C2/Oc3ccccc3C2=O)cc1 here?
**A.** 36%

**Q.** With COc1ncnc(OC)c1S(=O)(=O)NCc1ccccc1 as the compound, how does the inhibition read?
**A.** -2.39%

**Q.** With CCOc1ccc(OCc2cccc(C(=O)N/N=C/c3cccnc3)c2)cc1 as the compound, how does the inhibition read?
**A.** 59.6%

**Q.** With CCOc1ccc(CC(=O)N/N=C/c2cccnc2)cc1 as the compound, how does the inhibition read?
**A.** -5.71%

**Q.** For Cc1[nH]n2cnnc2c(=O)c1Br, which inhibition is on record?
**A.** -1.45%

**Q.** Which inhibition does the source give for COc1ccc(-c2nc(NC(=O)Cn3cnnn3)sc2C)cc1 here?
**A.** 13.2%

**Q.** With CCOC(=O)c1c(C)[nH]c(C)c1C(=O)COC(=O)/C=C/c1ccccc1[N+](=O)[O-] as the compound, how does the inhibition read?
**A.** 46.8%

**Q.** For CCOC(=O)c1c(C)[nH]c(C)c1C(=O)COC(=O)c1cccs1, which inhibition is on record?
**A.** 28.9%

**Q.** With Cc1[nH]c2ccccc2c1C(=O)COC(=O)c1ccccc1O as the compound, how does the inhibition read?
**A.** 31.1%

**Q.** Which inhibition does the source give for Cc1cccc(C(=O)OCC(=O)c2c(C)[nH]c3ccccc23)c1O here?
**A.** 3.19%

**Q.** Which inhibition does the source give for Cc1cc(C(=O)OCC(=O)N2CCC(c3ccccc3)=N2)ccc1[N+](=O)[O-] here?
**A.** 22.1%

**Q.** Which inhibition does the source give for O=C(Cc1ccccc1[N+](=O)[O-])OCC(=O)c1c[nH]c2ccccc12 here?
**A.** 4.48%

**Q.** For CCc1cc(C(=O)OCC(=O)N2CCC(c3ccccc3)=N2)sc1C, which inhibition is on record?
**A.** 65.9%

**Q.** With O=C(OCC(=O)c1c[nH]c2ccccc12)c1cccc([N+](=O)[O-])c1 as the compound, how does the inhibition read?
**A.** -14.6%

**Q.** Which inhibition does the source give for O=C(NCCCCl)C1CC(=O)N(CCc2ccc(F)cc2)C1 (stereo not given) here?
**A.** 5.65%

**Q.** For O=C(O)c1cc(N2C(=O)C3CCCCC3C2=O)ccc1NCc1cccnc1 (stereo not given), which inhibition is on record?
**A.** 4.47%

**Q.** With CCN(CC)C(=O)Cn1cc(C(=O)C(=O)NCc2cccnc2)c2ccccc21 as the compound, how does the inhibition read?
**A.** -4.61%

**Q.** Which inhibition does the source give for COc1cc(OC)cc(C(C(=O)NC2CCCCC2)N(C(=O)c2ccno2)c2ccccc2)c1 (stereo not given) here?
**A.** 8.21%

**Q.** Which inhibition does the source give for Cc1ccc(CN2CC(C(=O)Nc3ncccc3C)CC2=O)cc1 (stereo not given) here?
**A.** -7.14%

**Q.** With COc1cccc(/C=N/NC(=O)c2nnn(-c3nonc3N)c2-c2cccs2)c1 as the compound, how does the inhibition read?
**A.** 7.66%

**Q.** For COc1ccc(C(=O)OCC(=O)Nc2ncc([N+](=O)[O-])s2)cc1OC, which inhibition is on record?
**A.** -11.2%

**Q.** Which inhibition does the source give for COc1ccc(C(=O)COC(=O)c2ccc(OC)c(OC)c2)cc1OC here?
**A.** 3.56%

**Q.** Which inhibition does the source give for O=C(CSc1nc(=O)n(CCCN2CCOCC2)c2c1CCCC2)Nc1ccccc1Cl here?
**A.** 11.7%

**Q.** Which inhibition does the source give for CC(C)(C)c1ccc(OCCC(=O)NC2=NCCS2)cc1 here?
**A.** 66.8%

**Q.** For CCOc1ccc(OCCCC(=O)NC2=NCCS2)cc1, which inhibition is on record?
**A.** 40.7%

**Q.** With CCn1c(C)nc2c(=O)oc3ccccc3c21 as the compound, how does the inhibition read?
**A.** -3.87%

**Q.** Which inhibition does the source give for CN(C)CCn1nnc2c(=O)oc3ccccc3c21 here?
**A.** -13.7%

**Q.** Which inhibition does the source give for CC(C)Cn1cnc2c(=O)oc3ccccc3c21 here?
**A.** -17.9%

**Q.** For CCC(C)n1cnc2c(=O)oc3ccccc3c21 (stereo not given), which inhibition is on record?
**A.** -10.2%

**Q.** For O=c1oc2ccccc2c2c1nnn2CCO, which inhibition is on record?
**A.** 97.3%

**Q.** For Cc1ccc(-n2nnc3c(=O)oc4ccccc4c32)cc1, which inhibition is on record?
**A.** 6.67%

**Q.** Which inhibition does the source give for CSc1n[nH]c(/N=C/c2oc(O)c3ccccc23)n1 here?
**A.** -21.1%

**Q.** For O=C(CNC(=O)c1ccc(Cl)cc1)NC1CCCCC1, which inhibition is on record?
**A.** -2.3%

**Q.** Which inhibition does the source give for CN(CC(=O)Nc1ccc(N2CCOCC2)cc1)C(=O)c1cc(F)c(F)cc1Cl here?
**A.** -5.8%

**Q.** For CCc1ccc(C(=O)COC(=O)CNC(=O)Cc2ccccc2)cc1, which inhibition is on record?
**A.** 47.9%

**Q.** Which inhibition does the source give for Cc1csc(N2CCCC2c2nc3cc(Cl)c(N4CCCCC4)cc3n2CCOCCO)n1 (stereo not given) here?
**A.** 5.44%

**Q.** With CNCc1ccccc1OCc1ccccc1F as the compound, how does the inhibition read?
**A.** 8.9%

**Q.** Which inhibition does the source give for CC(=O)Oc1ccc2nc(-c3ccco3)oc(=O)c2c1 here?
**A.** 42%

**Q.** Which inhibition does the source give for N#Cc1ccc(OCC(=O)Nc2nc(-c3cccnc3)cs2)cc1 here?
**A.** -5.75%

**Q.** Which inhibition does the source give for O=C(CCCOc1ccccc1)Nc1cccnc1 here?
**A.** 44.6%

**Q.** With N#Cc1ccc(OCC(=O)Nc2ccncc2)cc1 as the compound, how does the inhibition read?
**A.** 46.2%

**Q.** Which inhibition does the source give for O=C(COc1ccc([N+](=O)[O-])cc1)Nc1cccnc1 here?
**A.** 51.3%

**Q.** Which inhibition does the source give for COc1ccc(/C=N/NC(=O)c2ccc3c(c2)OCO3)c(C(=O)O)c1OC here?
**A.** 37.5%

**Q.** With NS(=O)(=O)c1ccc(CCNC(=S)Nc2ccc(F)cc2)cc1 as the compound, how does the inhibition read?
**A.** 30%

**Q.** With O=C(c1cccc(F)c1)N1CCN(C(=O)C2CC2)CC1 as the compound, how does the inhibition read?
**A.** 0.47%

**Q.** Which inhibition does the source give for C[C@@H]1CN([C@H](C)CO)C(=O)c2cc(NC(=O)C3CCCCC3)ccc2O[C@@H]1CN(C)Cc1ccc(C(F)(F)F)cc1 here?
**A.** 28%

**Q.** With CC(=O)c1ccc(NC(=O)Cc2cccs2)cc1 as the compound, how does the inhibition read?
**A.** 47%

**Q.** Which inhibition does the source give for COC(=O)C1=C(c2ccc(F)cc2OCc2ccccc2)C[C@@H]2CC[C@H]1N2C(=O)NC1CCCCC1 here?
**A.** 39.2%

**Q.** Which inhibition does the source give for COc1ccc(/C(C)=N/Nc2nc3ccccc3nc2C)cc1OC here?
**A.** 18.1%

**Q.** With COc1ccc(/C(C)=N/Nc2nc3ccccc3nc2C)cc1 as the compound, how does the inhibition read?
**A.** -2.93%

**Q.** With N#Cc1ccc(COC(=O)c2cccnc2Cl)cc1 as the compound, how does the inhibition read?
**A.** 57%

**Q.** With Cc1ccc(-c2cc(C(F)(F)F)n3ncc(C(=O)N4CCCc5ccccc54)c3n2)cc1 as the compound, how does the inhibition read?
**A.** 9.06%

**Q.** For COC(=O)c1ccc(/C=C/C(=O)OCC(=O)NCc2cccs2)cc1, which inhibition is on record?
**A.** 13.7%

**Q.** Which inhibition does the source give for CN1CC(C(=O)c2ccc(Cl)cc2)C(c2ccc(Cl)cc2Cl)C1 (stereo not given) here?
**A.** 55.7%

**Q.** For CN1CCCC(C(=O)c2ccc(Cl)cc2)C1 (stereo not given), which inhibition is on record?
**A.** 2.9%

**Q.** Which inhibition does the source give for CN1CCCC(C(=O)c2ccccc2)C1 (stereo not given) here?
**A.** -7.66%

**Q.** Which inhibition does the source give for CC1CN(C(=O)c2cccs2)CC(C)O1 (stereo not given) here?
**A.** -2.97%

**Q.** With CN1CCC(NC(=O)c2cccs2)CC1 as the compound, how does the inhibition read?
**A.** -14.8%

**Q.** For CN1CC(C(=O)c2ccccc2)C(C(=O)c2ccccc2)C1 (stereo not given), which inhibition is on record?
**A.** 14.7%
